Screening data from PubChem.
Only some compounds are listed: those with a hit (about 9.8% of all), similar ones and a draw of the others.
HttQ103 aggreg: reduces HttQ103-GFP aggregates in PC12 cells; Potency, µM (highest dose often 46.1 µM), inactives show at the highest dose activity change, negative = inhibition, actives largely listed as inhibitors; AID 1688; hit rate 1.1% among 220,000; PC12 HttQ103-GFP aggregates, Acumen cytometry, 40 h; also: potency is read from the fitted curve at half-maximal effect; % is scaled to controls: 0 for no effect and ±100 for the full control effect; nearly all actives have a fitted effect of over 60% in size
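PC12 cells with ecdysone-inducible HTT exon1 Q103-GFP, induced by 100 nM tebufenozide, given compounds in a concentration series. GFP aggregates (1–25 um, 6 SD above background) counted in lysates by laser-scanning cytometry, 488 nm excitation.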
ALDH1A1 inh: blocks purified human ALDH1A1 activity; Purified ALDH1A1, NADH fluorescence, propionaldehyde substrate; Potency, µM (highest dose often 75.3 µM), for the others: at the top dose activity, negative = inhibition, hits mostly inhibitors; hit rate 7.3% among 220,000; active = well fitted inhibition curve with a large enough effect, not every such curve was filed as active; inconclusive = small, poorly fitted or top-dose-only effect, or another doubt; inactive = no such curve, though single readings can be large or run the other way;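 also: potency is read from the fitted curve at half-maximal effect; plate controls were no enzyme wells and a reference inhibitor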
HTT cytoprotect: cytoprotection in Huntington HTT-Q103 PC12 cell model; PC12 HTT-Q103 induced, cytoprotection, ATP luminescence, 40 h; Potency, µM (doses to about 56.4 µM), without a hit: cytoprotection (ATP increase), most hits filed as activators; hit rate 0.14% among 230,000; also: potency is read from the fitted curve at half-maximal effect; % of control where 0% means no effect; nearly all actives have a fitted effect of over 45% in size
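Stable PC12 Q103-GFP cells in serum-supplemented, phenol red-free DMEM; induction by tebufenozide at 100 nM final; compound dose series; cell viability quantified luminescently from ATP.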
HPGD block: HPGD (human) dehydrogenase inhibition | P15428 | purified HPGD, NADH fluorescence kinetic, PGE2 substrate | Potency, µM, inactives show at the top dose activity change, negative = inhibition, usual class: inhibitors | hit rate 4.3% among 150,000 | AID 894; active = well fitted inhibition curve with a large enough effect, not every such curve was filed as active; inconclusive = small, poorly fitted or top-dose-only effect, or another doubt; inactive = no such curve, though single readings can be large or run the other way; also: potency is read from the fitted curve at half-maximal effect; % is scaled to controls: 0 for no effect and ±100 for the full control effect
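NADH formation kinetics: reaction with 30 uM PGE2 and 1 mM NAD+ (final), 20 nM enzyme, Tris-HCl pH 8 with Tween 20, after 15 min compound preincubation at room temperature. Fluorescence change, last versus first of five reads.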
JMJD2E inh: blocks human JMJD2E demethylase activity; hit rate 1.6% among 230,000; JMJD2E catalytic domain, FDH-coupled NADH fluorescence (FDH is formaldehyde dehydrogenase); B2RXH2; Potency, µM (doses to about 57.1 µM), without a hit: at the top dose activity change, negative = inhibition, actives largely listed as inhibitors; active = well fitted inhibition curve with a large enough effect, not every such curve was filed as active; inconclusive = small, poorly fitted or top-dose-only effect, or another doubt; inactive = no such curve, though single readings can be large or run the other way;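 also: potency is read from the fitted curve at half-maximal effect; 0% = wells with enzyme and -100% = buffer wells without enzyme; nearly all actives have a fitted effect of over 50% in size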
CBFb RUNX1 block: inhibitors of human CBF-beta and RUNX1 interaction; 230,000 tested, under 10 active; Potency, µM (highest dose often 59.8 µM), without a hit: top-dose activity, negative = inhibition, most hits filed as inhibitors; AID 1477; AlphaScreen CBFb-His/RUNX1-biotin binding, biochemical; Q01196+Q13951; also: % of control where 0% means no effect
Target sequence (Q01196 whole entry, looked up): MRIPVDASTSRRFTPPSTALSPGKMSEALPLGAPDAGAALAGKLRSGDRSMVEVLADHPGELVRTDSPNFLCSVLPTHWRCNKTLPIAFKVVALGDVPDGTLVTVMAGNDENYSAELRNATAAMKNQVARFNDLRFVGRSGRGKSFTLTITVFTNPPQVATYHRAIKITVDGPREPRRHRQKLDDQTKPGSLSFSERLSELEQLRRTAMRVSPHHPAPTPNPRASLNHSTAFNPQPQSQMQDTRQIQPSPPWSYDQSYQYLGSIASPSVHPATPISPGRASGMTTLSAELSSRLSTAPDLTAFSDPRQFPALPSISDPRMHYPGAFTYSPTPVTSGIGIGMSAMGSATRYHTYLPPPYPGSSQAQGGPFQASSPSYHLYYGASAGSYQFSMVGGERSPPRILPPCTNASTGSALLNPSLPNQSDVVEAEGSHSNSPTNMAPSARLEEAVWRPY
Target sequence (Q13951 whole entry, looked up): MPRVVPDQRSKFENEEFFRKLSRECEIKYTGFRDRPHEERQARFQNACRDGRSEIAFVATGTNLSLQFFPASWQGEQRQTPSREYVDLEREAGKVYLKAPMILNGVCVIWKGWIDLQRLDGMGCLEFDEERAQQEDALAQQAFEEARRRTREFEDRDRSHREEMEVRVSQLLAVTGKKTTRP
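Compounds were screened at multiple concentrations against a preformed CBF-beta(His)/RUNX1(biotin) complex (30 nM of each) for 15 min at room temperature, followed by 90 min with nickel and streptavidin beads and AlphaScreen reading.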
* hit, by the source's call; ? = inconclusive; nt = no result shown; [ ] = remark or other dose. Unless noted, calls follow the shape of the dose curve; as a rule, active = well fitted curve in the direction sought with a large enough effect; inconclusive = small, poorly fitted or top-dose-only effect, or another doubt; inactive = no such curve, though single readings can be large; an effect the other way counts as inactive or inconclusive.

SMILES | HttQ103 aggreg | ALDH1A1 inh | HTT cytoprotect | HPGD block | JMJD2E inh | CBFb RUNX1 block
CC(=O)N/N=C(\C)CC(=O)Nc1cccc2c1CCCC2 | 4%[9.22 µM] | -2% | ? | nt | 23% | 6%
COc1ccc(C(=O)c2sc(Nc3ccccc3)c(C(=O)Nc3ccc(OC)c(OC)c3)c2N)cc1 | 4% | 18µM* | -1% | -14% | -18% | ?
COc1cccc(NC(=O)CN2CCSc3ccccc32)c1 | -6% | 19µM* | -9% | nt | -1% | -12%
CCOC(=O)c1c(NC(=O)c2cc(-c3ccc(Cl)s3)nc3ccccc23)sc(C(N)=O)c1C | 13% | 7% | -14%[10 µM] | -6% | -8% | 10%
CC(=NC1CC1)c1c(-c2ccccc2)[nH]n(-c2nc3ccccc3s2)c1=O | -5% | -2% | -13% | -10% | -3% | -3%
Nc1nonc1C(=O)N1CCCC1 | -11%[9.22 µM] | -4% | -8%[10 µM] | nt | -2% | 0%
CCC(C)Nc1nc2c(c(=O)n(C)c(=O)n2C)n1Cc1ccc(Cl)cc1 (stereo not drawn) | -4%[9.22 µM] | nt | 3%[10 µM] | nt | 10% | -10%
COc1ccc(/C(CC2OC(=O)c3ccccc32)=N\NC(N)=O)cc1 (stereo not drawn) | 17% | -10% | -2% | nt | 1% | 2%
Cc1ccc(-c2nc3ccccc3c(=O)n2Cc2ccccc2)cc1 | -15% | 16µM* | -1%[10 µM] | -3% | -7% | 9%
C=C(C)C1Cc2c(ccc(C(=O)O)c2O)O1 (stereo not drawn) | nt | -8% | nt | 0% | 0% | nt
COc1ccc(C(=O)OCC(=O)Nc2ccc(Cl)c(C(F)(F)F)c2)c(OC)c1OC | 0% | -2% | 9%[10 µM] | -18% | 21% | 2%
NS(=O)(=O)c1cccc(NC(=O)c2cccnc2Oc2ccccc2)c1 | -2%[9.22 µM] | -11% | -3%[10 µM] | nt | -19% | 2%
Brc1cc(Br)c2ncnc(N3CCCCC3)c2c1 | 11µM* | -10% | -8%[0.074 µM] | -5% | -9% | 11%
Cc1cc(NC(=S)Nc2cccnc2)ccc1Br | -23% | 22µM* | -14% | nt | ? | -10%
CC1(C)CC(=O)c2cc3c(nc2C1)CC(C)(C)CC3=O | ? | 7.1µM* | -1%[10 µM] | nt | 0% | 3%
CCCC(=O)Nc1ccc(NC(=O)c2ccco2)cn1 | 1% | 2% | -28%[10 µM] | nt | 2% | 7%
O=C(NC1CC1)c1ccc2c(c1)ncn2C1CCCC1 | -4% | ? | -8% | 14µM* | 8% | 2%
O=C(COC(=O)c1ccccn1)Nc1ccccc1Cl | -8% | 22µM* | -23%[0.074 µM] | -2% | -18% | 2%
CC/C(=N\NC(C)=O)c1ccc(OC(F)F)cc1 | 13% | 4% | -36% | nt | 2% | 0%
CCOc1ccc(C(=O)NC(=S)Nc2ccc(N3CCCCC3)cc2)cc1[N+](=O)[O-] | 28% | 11µM* | 12%[10 µM] | 32µM* | 10% | ?
COC(=O)c1c(C)oc(C)c1S(=O)(=O)NCc1ccc(Cl)cc1Cl | -10%[9.22 µM] | nt | 4%[10 µM] | nt | -8% | ?
N#CCCn1c(=O)c(-c2ccc(Cl)cc2)nc2cnc(Oc3cccc(Cl)c3)nc21 | nt | ? | -30% | -7% | nt | nt
O=C(NCCN1CCOCC1)c1cc2sccc2n1Cc1ccc(Cl)cc1 | 32% | ? | -3%[10 µM] | 16µM* | -2% | -4%
O=S(=O)([O-])C/C(=C\c1ccc(Cl)cc1)c1cc[n+](CCO)cc1 | 7% | 1% | nt | nt | ? | 2%
Cc1ccc(S(=O)(=O)Nc2cc(NC(=O)CN3CCOCC3)ccc2Cl)cc1 | 29% | 18µM* | -15% | -11% | -18% | 3%
CCOC(=O)c1sc(NC(=O)CSc2n[nH]c(-c3ccc(Cl)cc3Cl)n2)c(C#N)c1C | 13µM* | -11% | -66% | -12% | -16% | 0%
